# The list is not random: actives were taken first. Their share in the collection is about 6.5%.
# IL-1B inflam inh: inflammasome signaling inhibition, IL-1 beta readout | THP-1 LPS/ATP IL-1B secretion, AlphaLISA, 16 h; hits give low values | activity change, % at 57.5 µM | hit rate 4.7% among 360,000; in the data active = activity change below about -50%; inconclusive = mostly about -30% to -49%; note: % is set by controls: 0 for no effect and ±100 for the full control effect
#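 Secreted IL-1B measured by AlphaLISA bead assay after 16 h compound exposure of THP-1 cells; compounds (final up to 57.5 uM) added 1 h before LPS (250 ng/mL) and ATP (1.25 mM) stimulation; lower signal means less secretion.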
# TGFb SMAD3 inh: inhibitors of TGF-b signaling. HepG2 CAGA-GFP TGF-b/SMAD3 reporter, GFP fluorescence, 18 h; TGF-beta stimulated, 500 pg/mL final. Potency, µM (titrated, usually from 46.1 µM), inactives show at the top dose activity, negative = inhibition, hits mostly inhibitors. hit rate 1.2% among 410,000. AID 588855; note: potency is the fitted concentration of half-maximal effect; % is set by controls: 0 for no effect and ±100 for the full control effect; nearly all actives have a fitted effect of over 65% in size
#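 HEPG2 CAGA-GFP reporter cells (1000/well, DMEM with 1% FBS) received compounds, then recombinant TGF-beta at 500 pg/mL final for 18 hours at 37 degrees C. Per-cell GFP summed per well was normalised to unstimulated and stimulated DMSO controls before curve fitting.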
# HepG2 tox: HepG2 cytotoxicity, counter-screen for TGF-b inhibitors. hit rate 0.76% among 410,000. Potency, µM (titrated, usually from 46.1 µM), inactives show top-dose activity change, negative = cytotoxicity, actives largely listed as cytotoxic. HepG2 CAGA-GFP viability, ATP luminescence, 18 h; note: potency is the fitted concentration of half-maximal effect
#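 CellTiter-Glo luminescence gave cytotoxicity after 18 hours at 37 degrees C. The cells were HepG2 CAGA-GFP in 1% FBS DMEM, stimulated with 500 pg/mL TGF-beta after compound addition. %Activity was normalised to no-cell wells (complete cell-killing) and DMSO (no toxicity), and curves were fitted and classified.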
# HT1080 IDH1KD tx: toxicity to HT-1080 IDH1 knockdown cells (counter line); HT-1080 IDH1 knockdown viability, ATP luminescence, 48 h; Potency, µM (top dose mostly 46.1 µM), for inactives: at the highest dose activity, negative = toxicity, most hits filed as cytotoxic; hit rate 2% among 360,000; AID 686971;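 note: potency is the fitted concentration of half-maximal effect; 0% = DMSO wells and -100% = cell-free medium wells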
#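 In this qHTS, HT-1080 cells depleted of IDH1 are exposed for 48 h at 37 °C to compound titrations. Toxicity is scored from CellTiter-Glo luminescence, with DMSO as full viability and medium alone as none.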
# Giardia kill: kills Giardia lamblia. hit rate 0.15% among 340,000. AID 540267. Giardia lamblia trophozoite viability. activity change, % at 7.66 µM, hits read low; in the data active = activity change below about -80%; inconclusive = between about -30% and that limit;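 note: parasites exposed to compound for two days anaerobically before the ATP read; % is set by controls: 0 for no effect and ±100 for the full control effect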
#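 Media and compound were dispensed first, then trophozoites at 100 cells/well; plates sat 48 hrs at 37 deg C without oxygen before ATP luminescence reagent was added and read after 15-30 min at room temperature.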
# HT1080-NT tox: kills 2HG-producing HT-1080-NT fibrosarcoma cells; HT-1080-NT fibrosarcoma viability, CellTiter-Glo ATP luminescence, 48 h; Potency, µM (titrated, usually from 46.1 µM), inactives show at the highest dose activity, negative = less viability, hits mostly cytotoxic; hit rate 1.6% among 360,000;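 note: NT is the 2HG producing partner of a matched IDH1 knockdown line; potency is the fitted concentration of half-maximal effect; 0% = DMSO-treated cells and -100% = media-only wells without cells; nearly all actives have a fitted effect of over 55% in size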
#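 Read-out is CellTiter-Glo luminescence after 10 minutes at room temperature, following 48 hours' compound treatment of HT-1080-NT cells (750 cells/well, RPMI, 5% FBS, 37 degrees C).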
# Active calls of the source: *; ? = inconclusive; . = no result given. Unless noted, calls come from the whole dose curve; as a rule, active = well fitted curve in the direction sought with a large enough effect; inconclusive = small, poorly fitted or top-dose-only effect, or another doubt; inactive = no such curve, though single readings can be large; an effect the other way counts as inactive or inconclusive.
SMILES,IL-1B inflam inh,TGFb SMAD3 inh,HepG2 tox,HT1080 IDH1KD tx,Giardia kill,HT1080-NT tox
Cc1cc(C(=O)CSc2nnc(NCc3ccccc3)s2)c(C)n1C,5.9,-7.2%,-6.0%,?,10.5,14.6µM*
COc1cc(NC(=O)c2ccccc2F)c(OC)cc1NC(=O)CN1CCCCC1,-57.5*,-14.4%,-22.9%,-19.7%,13.4,-14.3%
Cn1ncc2c(Nc3ccc(Br)cc3)nc(Nc3ccc(Br)cc3)nc21,-101.4*,11.2µM*,-189.8%,18.4µM*,11.6,?
COc1ccccc1/C=N/NC(=O)COCC(=O)N/N=C/c1ccccc1OC,36.6,20.5%,-4.2%,-8.2%,26.4,0.2%
Cc1ccc(S(=O)(=O)/N=C(\CCl)N2CCOCC2)cc1,-51.5*,?,-3.8%,?,14.1,-17.9%
CCCCOCCCNC(=O)C[C@@H]1C[C@@]2(C(=O)OC)CCCCC=C2N(Cc2cccc3ccccc23)C1=O,-51.3*,.,.,?,.,?
O=C(NCCN1CCOCC1)c1cc(S(=O)(=O)Nc2ccccc2F)c(Cl)cc1Cl,-2.0,7.8%,3.2%,-0.5%,16.1,7.2%
CN(C)c1nc(Cl)cc(N2CCOCC2)n1,-17.1,6.7%,-7.5%,-4.7%,-10.0,3.3%
O=C1OC(=O)c2cc([N+](=O)[O-])ccc21,-53.6*,11.4%,5.3%,9.5%,18.7,21.1%
O=S(=O)(c1ccccc1Br)N(Cc1ccccc1)CC(O)COCc1ccccc1 (configuration not stated),-61.5*,?,-71.7%,?,20.6,?
O=C1N(Cc2cccc(Cl)c2)C[C@@H]2C[C@@H](c3cccn3-c3cccnc3)N3CCC[C@@]123,-56.4*,15.8µM*,-42.1%,-23.6%,1.8,-7.2%
C=CCCN([C@H](CO)Cc1ccccc1)S(=O)(=O)c1ccccc1Br,-8.8,?,-26.3%,0.2%,7.8,7.7%
CC(=O)Nc1cccc(-c2ccnc3c2CC(C)(C(=O)Nc2cccc(OC(F)(F)F)c2)O3)c1 (configuration not stated),13.4,14.1µM*,-50.8%,?,.,9.2µM*
O=S(=O)(c1ccc(Cl)cc1)N1CCC(c2ccncc2)CC1,.,5.5%,-15.3%,.,.,.
Cc1nc([N+](=O)[O-])c(Br)n1CC(=O)c1ccc(Cl)cc1,-116.3*,?,-89.2%,18.4µM*,2.8,?
Cc1cc(C)c(S(=O)(=O)Nc2ccc(O)cc2)c(C)c1,-1.7,4.7%,-5.0%,-1.3%,6.3,-10.2%
COc1cc(OC)cc(C(=O)Nc2nc(-c3ccccc3)c(-c3ccccc3)o2)c1,0.9,?,-10.9%,?,-22.7,?
COc1ccc(-n2nnc3c(SCC(=O)NCC4CCCO4)ncnc32)cc1 (configuration not stated),-98.3*,?,-1.6%,-12.4%,-25.5,0.9%
CC1c2[nH]c3ccccc3c2CCN1C(=O)Nc1ccccc1 (configuration not stated),-11.7,-4.0%,-2.5%,?,-1.8,?
Cc1csc2c(N3CCN(C(=O)Nc4ccc(OC(F)(F)F)cc4)CC3)ncnc12,-70.0*,?,-10.6%,?,20.2,?
